The record followed here is PubChem BioAssay (EPA / NIEHS).

Records with an inconclusive call do not appear. Activity calls are given as the source filed them. The calls were made as follows, unless noted: active = hit-call score of the fitted dose curve at least 0.9, where 1 is the maximum; inconclusive = response in the unintended direction; inactive = score below 0.9.

The nature of assay [1]: ATG_TGFb_CIS: Attagene CIS-FACTORIAL HepG2 Assay for human Transforming Growth Factor (TGF) (AID 2282967; active = hit-call score of the fitted dose curve at least 0.9, where 1 is the maximum; inactive = score below 0.9). The conditions noted are these: HepG2 Attagene CIS TGFb reporter, mRNA transcription; actives raise or lower the signal. The essentials:
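HepG2 cells transiently transfected with cis-promoter-driven multiplexed reporter units; 24 h compound exposure. Reporter mRNA measured by RT-PCR, 6-FAM labeling, HpaI digestion and capillary electrophoresis; bidirectional fit versus DMSO baseline.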

Assay [2] in a line: ATG_VDRE_CIS: Attagene CIS-FACTORIAL HepG2 Assay for human Vitamin D Receptor Element (VDRE) (AID 2282968; active = hit-call score of the fitted dose curve at least 0.9, where 1 is the maximum; inactive = score below 0.9). The following applies: HepG2 VDRE cis-reporter transcription, actives raise or lower the signal. In short, it runs like this: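 In transiently transfected HepG2 liver cells, gain or loss of reporter mRNA after 24 h exposure is scored relative to DMSO, using fluorescence detection by capillary electrophoresis of RT-PCR products.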

The target of assay [3] is Nuclear receptor subfamily 1 group I member 3 (Homo sapiens) (UniProt Q14994). Kind of assay: ATG_CAR_TRANS: Attagene TRANS-FACTORIAL HepG2 Assay for human Constitutive Androstane Receptor (CAR) (AID 2282969).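 Also: activators raise reporter mRNA above DMSO so AC50 marks induction.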 The conditions noted are these: HepG2 Attagene TRANS-FACTORIAL CAR reporter. The essentials:
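Readout is reporter mRNA induction, quantified by fluorescent primer extension and capillary electrophoresis after RT-PCR. Cells were HepG2 transiently carrying chimeric NR-Gal4 constructs with GAL4-UAS reporters, treated for 24 h; activity scored upward from DMSO.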

Assay [4] has as its target X-box-binding protein 1 (Homo sapiens) (UniProt P17861). The assay can be described thus: ATG_Xbp1_CIS: Attagene CIS-FACTORIAL HepG2 Assay for human X-box Binding Protein 1 (XBP1) (AID 2282972; active = hit-call score of the fitted dose curve at least 0.9, where 1 is the maximum; inactive = score below 0.9). The following applies: HepG2 XBP1 cis-element reporter, Attagene multiplex; actives raise or lower the signal. In short, it runs like this: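 HepG2 cells transiently transfected with multiple cis-element reporter units report endogenous TF activity; 24 h exposure, then reporter mRNA measured by RT-PCR, 6-FAM labelling, HpaI digestion and capillary electrophoresis. Bidirectional fitting versus DMSO.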

In assay [5] the target is Glucocorticoid receptor (Homo sapiens) (UniProt P04150). Kind of assay: ATG_GR_TRANS: Attagene TRANS-FACTORIAL HepG2 Assay for human Glucocorticoid Receptor (GR) (AID 2282978).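 Also: activators score as hits since higher reporter transcript over DMSO is fitted.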 The conditions noted are these: HepG2 Attagene TRANS GR reporter, mRNA transcription. In short, it runs like this:
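Transient MRTU transfection of HepG2 (GAL4-UAS reporters, exogenous NR-GAL4 chimeras), 24 h dosing. Readout: reporter transcript via RT-PCR + capillary electrophoresis fluorescence. Positive direction vs DMSO baseline.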

Assay [6] concerns the target Bile acid receptor (Homo sapiens) (UniProt Q96RI1). Kind of assay: ATG_FXR_TRANS: Attagene TRANS-FACTORIAL HepG2 Assay for Farnesoid X Receptor (FXR) (AID 2282979).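 Also: hits raise reporter mRNA above DMSO so AC50 marks FXR activation.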 The following applies: HepG2 Attagene TRANS FXR-GAL4 reporter transcription. The essentials: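 Read-out: fluorescent reporter transcripts quantified by capillary electrophoresis after RT-PCR of total RNA. Source cells were HepG2 transiently carrying chimeric NR-GAL4 plus GAL4-UAS reporter units, dosed 24 h. Activity fitted upward relative to DMSO baseline.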

A short description of assay [7]: ATG_M_06_TRANS: Attagene TRANS-FACTORIAL HepG2 Assay for M06 Transcription Factor (Internal Marker) (AID 2282983). The following applies: HepG2 Attagene TRANS M06 internal marker reporter. In short, it runs like this:
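After a 24 h chemical treatment of transfected HepG2, RNA underwent DNase I treatment, reverse transcription and reporter-specific PCR; labelled, HpaI-digested products were sized by capillary electrophoresis. Signal increase relative to DMSO defined activity.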

Assay [8] is described as follows: ATG_M_32_TRANS: Attagene TRANS-FACTORIAL HepG2 Assay for M32 Transcription Factor (Internal Marker) (AID 2282984).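 Also: transcript level of a background control reporter unit measured by RT-PCR and capillary electrophoresis.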 The conditions noted are these: HepG2 Attagene TRANS M32 internal marker reporter. In short, it runs like this: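 Using transiently transfected HepG2 cells exposed to test chemicals for 24 h, reporter transcripts are converted to labelled cDNA fragments and quantified by capillary electrophoresis. DMSO defines the activity baseline.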

Assay [9] deals with Transcriptional activator Myb (Homo sapiens) (UniProt P10242). The assay can be described thus: ATG_Myb_CIS: Attagene CIS-FACTORIAL HepG2 Assay for human Myeloblastosis (Myb) Proto-Oncogene Transcription Factor (AID 2282986; active = hit-call score of the fitted dose curve at least 0.9, where 1 is the maximum; inactive = score below 0.9). The following applies: HepG2 Attagene CIS-FACTORIAL Myb reporter transcription; actives raise or lower the signal. The essentials:
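HepG2, transient MRTU transfection (cis-element promoters, endogenous TF activity), 24 h compound exposure. Readout: reporter mRNA via RT-PCR, 6-FAM labeling, HpaI digest, capillary electrophoresis. Gain/loss fit vs DMSO.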

Assay [10] addresses Nuclear respiratory factor 1 (Homo sapiens) (UniProt Q16656). The assay can be described thus: ATG_NRF1_CIS: Attagene CIS-FACTORIAL HepG2 Assay for human Nuclear Respiratory Factor 1 (NRF1) Orphan Gene (AID 2282987; active = hit-call score of the fitted dose curve at least 0.9, where 1 is the maximum; inactive = score below 0.9). The conditions noted are these: HepG2 NRF1 cis-element reporter, Attagene multiplex; actives raise or lower the signal. The essentials:
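Endogenous NRF1-driven reporter transcription measured in transiently transfected human HepG2 liver cells. Readout: reporter mRNA by RT-PCR and capillary electrophoresis with fluorescence detection, 24 h post-dosing. Gain or loss of signal fitted relative to DMSO baseline.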

Assay [11] has as its target Androgen receptor (Homo sapiens) (UniProt P10275). The assay can be described thus: ATG_AR_TRANS: Attagene TRANS-FACTORIAL HepG2 Assay for human Androgen Receptor (AR) (AID 2282973). The following applies: HepG2 Attagene TRANS-FACTORIAL AR reporter transcription. In short, it runs like this:
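Readout is reporter transcript abundance, quantified by fluorescent RT-PCR products separated on capillary electrophoresis. Human HepG2 liver cells carried transiently transfected NR-Gal4 chimera plus GAL4-UAS reporter constructs and were dosed for 24 h; activity scored upward versus DMSO.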

Assay [12] can be described thus: ATG_GAL4_TRANS: Attagene TRANS-FACTORIAL HepG2 Assay for GAL4 (Internal Marker) (AID 2282976). The conditions noted are these: HepG2 Attagene TRANS GAL4 internal marker reporter. In short, it runs like this: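 RT-PCR/capillary electrophoresis readout of reporter mRNA. HepG2, transient MRTU transfection (GAL4-UAS reporters), 24 h compound exposure. Background-control endpoint, positive direction vs DMSO baseline.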

In assay [13] the target is Estrogen-related receptor gamma (Homo sapiens) (UniProt P62508). The assay can be described thus: ATG_ERRg_TRANS: Attagene TRANS-FACTORIAL HepG2 Assay for human Estrogen-Related Receptor gamma (ERRg) (AID 2282977).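 Also: hits increase reporter signal over DMSO so potencies reflect activators.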 The conditions noted are these: HepG2 Attagene TRANS reporter, ERRg transactivation. In short, it runs like this: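 HepG2 cells transiently transfected with multiplexed GAL4-UAS reporter units and chimeric NR-Gal4 constructs were exposed to test chemicals for 24 h. Reporter mRNA was measured by RT-PCR, 6-FAM primer extension, HpaI digestion and capillary electrophoresis; gain-of-signal versus DMSO.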

In assay [14] the target is Oxysterols receptor LXR-beta (Homo sapiens) (UniProt P55055). Kind of assay: ATG_LXRb_TRANS: Attagene TRANS-FACTORIAL HepG2 Assay for human Liver X Receptor beta (LXRb) (AID 2282981). The following applies: HepG2 Attagene TRANS GAL4-LXRb reporter, mRNA. In short, it runs like this:
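Cells: HepG2, transiently transfected with GAL4-UAS reporter units plus LXRb-Gal4 fusion. Treatment: 24 h. Detection: reporter mRNA by RT-PCR, 6-FAM labelling, HpaI digestion, capillary electrophoresis.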

In assay [15] the target is Estrogen receptor (Homo sapiens) (UniProt P03372). Kind of assay: ATG_ERa_TRANS: Attagene TRANS-FACTORIAL HepG2 Assay for human Estrogen Receptor alpha (ERa) (AID 2282970). The conditions noted are these: HepG2 Attagene TRANS ERa GAL4 reporter, mRNA. In short, it runs like this:
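After 24 h of compound treatment, RNA from HepG2 cells bearing transfected GAL4-UAS reporter constructs is converted to cDNA, amplified and fluorescently labelled. Capillary electrophoresis resolves the ERa-linked reporter; DMSO serves as negative control.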

Assay [16] addresses Hepatocyte nuclear factor 4-alpha (Homo sapiens) (UniProt P41235). The assay can be described thus: ATG_HNF4a_TRANS: Attagene TRANS-FACTORIAL HepG2 Assay for human Hepatocyte Nuclear Factor 4 alpha (HNF4a) (AID 2282982). The following applies: HepG2 HNF4a transactivation reporter, mRNA readout. The essentials: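 Transfected HepG2 reporter cells are dosed for 24 h; reporter RNA is reverse-transcribed, amplified, fluorescently labelled and HpaI-digested before CE sizing. Positive-direction fit against DMSO.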

Assay [17] deals with Steroid hormone receptor ERR1 (Homo sapiens) (UniProt P11474). Kind of assay: ATG_ERRa_TRANS: Attagene TRANS-FACTORIAL HepG2 Assay for human Estrogen-Related Receptor alpha (ERRa) (AID 2282971). The conditions noted are these: HepG2 Attagene TRANS reporter, ERRa transactivation. In short, it runs like this: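 Transfected HepG2, 24 h dosing, ERRa-Gal4 chimera driving GAL4-UAS reporter. Readout: reporter mRNA via RT-PCR plus capillary electrophoresis (fluorescence). Positive direction vs DMSO control.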

A short description of assay [18]: ATG_M_19_TRANS: Attagene TRANS-FACTORIAL HepG2 Assay for M19 Transcription Factor (Internal Marker) (AID 2282974). The conditions noted are these: HepG2 Attagene TRANS-FACTORIAL M19 internal marker reporter. The essentials: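 24 h chemical exposure of transiently transfected HepG2 (MRTU library). RNA → oligo(dT) RT → PCR → 6-FAM labelling → HpaI cut → CE fluorescence. Positive-direction fit vs DMSO baseline; background internal-marker readout.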

Assay [19] concerns the target Oxysterols receptor LXR-alpha (Homo sapiens) (UniProt Q13133). The assay can be described thus: ATG_LXRa_TRANS: Attagene TRANS-FACTORIAL HepG2 Assay for human Liver X Receptor alpha (LXRa) (AID 2282980). The conditions noted are these: HepG2 Attagene TRANS reporter, LXRa transactivation. In short, it runs like this: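 Read-out: reporter transcript levels by RT-PCR plus capillary electrophoresis, fluorescence intensity. Transiently transfected HepG2, exogenous NR-GAL4 chimera, GAL4-UAS reporters; 24 h compound exposure. Activity = increase over DMSO negative control.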

The target in assay [20] is Nuclear receptor subfamily 4 group A member 2 (Homo sapiens) (UniProt P43354). The assay can be described thus: ATG_NURR1_TRANS: Attagene TRANS-FACTORIAL HepG2 Assay for human Nuclear Receptor Related Protein 1 (NURR1) (AID 2282985). The conditions noted are these: HepG2 Attagene TRANS reporter, mRNA readout. The essentials:
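Cells: HepG2, transiently transfected. Exposure: 24 h. Detection: fluorescence of labelled RT-PCR products separated by capillary electrophoresis; upward fit versus DMSO.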

Sequence of Oxysterols receptor LXR-beta (Homo sapiens) (P55055 whole entry, looked up, the tested form may be a part): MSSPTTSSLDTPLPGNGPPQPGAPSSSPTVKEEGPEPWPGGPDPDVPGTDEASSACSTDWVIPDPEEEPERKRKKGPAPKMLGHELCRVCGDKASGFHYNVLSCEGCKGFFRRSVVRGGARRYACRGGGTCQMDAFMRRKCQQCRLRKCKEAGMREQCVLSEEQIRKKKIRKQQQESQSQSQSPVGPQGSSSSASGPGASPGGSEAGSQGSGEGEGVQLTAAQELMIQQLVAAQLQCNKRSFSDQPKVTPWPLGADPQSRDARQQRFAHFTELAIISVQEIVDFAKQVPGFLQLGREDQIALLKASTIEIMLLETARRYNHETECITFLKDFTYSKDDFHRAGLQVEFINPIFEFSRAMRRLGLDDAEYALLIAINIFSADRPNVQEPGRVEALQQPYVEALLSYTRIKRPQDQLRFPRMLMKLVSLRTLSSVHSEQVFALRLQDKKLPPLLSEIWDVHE
Sequence of Transcriptional activator Myb (Homo sapiens) (P10242 whole entry, looked up): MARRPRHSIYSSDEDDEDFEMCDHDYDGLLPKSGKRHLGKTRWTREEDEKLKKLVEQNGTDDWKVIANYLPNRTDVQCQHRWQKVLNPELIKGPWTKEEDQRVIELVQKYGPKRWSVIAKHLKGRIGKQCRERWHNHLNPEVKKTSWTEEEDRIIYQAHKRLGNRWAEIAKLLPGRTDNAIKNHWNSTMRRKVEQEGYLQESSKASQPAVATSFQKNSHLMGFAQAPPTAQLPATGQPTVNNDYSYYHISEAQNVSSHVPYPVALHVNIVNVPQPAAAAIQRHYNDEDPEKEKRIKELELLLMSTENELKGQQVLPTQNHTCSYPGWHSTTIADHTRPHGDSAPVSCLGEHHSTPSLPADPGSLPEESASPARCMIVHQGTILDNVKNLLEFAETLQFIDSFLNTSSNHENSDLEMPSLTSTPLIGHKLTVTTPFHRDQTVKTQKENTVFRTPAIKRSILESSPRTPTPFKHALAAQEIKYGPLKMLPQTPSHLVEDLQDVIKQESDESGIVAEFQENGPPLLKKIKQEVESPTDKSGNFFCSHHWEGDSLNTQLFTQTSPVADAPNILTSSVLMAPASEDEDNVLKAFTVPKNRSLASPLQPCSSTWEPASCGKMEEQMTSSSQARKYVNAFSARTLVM
Sequence of Nuclear respiratory factor 1 (Homo sapiens) (Q16656 whole entry, looked up): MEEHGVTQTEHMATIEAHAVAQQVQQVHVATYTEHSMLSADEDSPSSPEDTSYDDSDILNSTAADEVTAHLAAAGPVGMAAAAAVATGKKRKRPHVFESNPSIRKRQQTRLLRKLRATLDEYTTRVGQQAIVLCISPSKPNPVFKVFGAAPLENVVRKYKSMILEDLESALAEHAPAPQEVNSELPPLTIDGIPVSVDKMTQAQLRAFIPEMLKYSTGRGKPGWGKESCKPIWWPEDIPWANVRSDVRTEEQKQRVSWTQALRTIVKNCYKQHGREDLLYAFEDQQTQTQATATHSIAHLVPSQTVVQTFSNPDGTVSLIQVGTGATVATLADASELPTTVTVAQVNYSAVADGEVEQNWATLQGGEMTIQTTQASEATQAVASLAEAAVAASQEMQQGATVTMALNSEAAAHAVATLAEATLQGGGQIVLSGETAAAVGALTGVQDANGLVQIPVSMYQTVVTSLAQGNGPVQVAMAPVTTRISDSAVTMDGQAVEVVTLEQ
Sequence of X-box-binding protein 1 (Homo sapiens) (P17861 whole entry, looked up): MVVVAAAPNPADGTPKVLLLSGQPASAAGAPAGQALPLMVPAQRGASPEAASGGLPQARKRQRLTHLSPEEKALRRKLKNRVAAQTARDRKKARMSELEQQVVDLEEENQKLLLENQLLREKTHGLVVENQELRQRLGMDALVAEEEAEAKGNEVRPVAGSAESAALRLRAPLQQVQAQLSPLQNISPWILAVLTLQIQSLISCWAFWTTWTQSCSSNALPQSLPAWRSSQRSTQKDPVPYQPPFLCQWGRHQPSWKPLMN
Sequence of Nuclear receptor subfamily 1 group I member 3 (Homo sapiens) (Q14994 whole entry, looked up, the tested form may be a part): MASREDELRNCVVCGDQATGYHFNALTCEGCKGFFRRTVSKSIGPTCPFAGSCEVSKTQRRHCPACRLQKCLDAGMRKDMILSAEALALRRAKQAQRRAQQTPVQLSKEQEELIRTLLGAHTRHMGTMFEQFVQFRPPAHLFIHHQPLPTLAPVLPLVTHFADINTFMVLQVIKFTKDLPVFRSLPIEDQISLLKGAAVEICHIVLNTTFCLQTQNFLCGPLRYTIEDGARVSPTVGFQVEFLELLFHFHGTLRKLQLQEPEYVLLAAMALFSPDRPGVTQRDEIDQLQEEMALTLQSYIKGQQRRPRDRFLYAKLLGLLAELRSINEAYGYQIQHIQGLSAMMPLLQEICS
Sequence of Glucocorticoid receptor (Homo sapiens) (P04150 whole entry, looked up, the tested form may be a part): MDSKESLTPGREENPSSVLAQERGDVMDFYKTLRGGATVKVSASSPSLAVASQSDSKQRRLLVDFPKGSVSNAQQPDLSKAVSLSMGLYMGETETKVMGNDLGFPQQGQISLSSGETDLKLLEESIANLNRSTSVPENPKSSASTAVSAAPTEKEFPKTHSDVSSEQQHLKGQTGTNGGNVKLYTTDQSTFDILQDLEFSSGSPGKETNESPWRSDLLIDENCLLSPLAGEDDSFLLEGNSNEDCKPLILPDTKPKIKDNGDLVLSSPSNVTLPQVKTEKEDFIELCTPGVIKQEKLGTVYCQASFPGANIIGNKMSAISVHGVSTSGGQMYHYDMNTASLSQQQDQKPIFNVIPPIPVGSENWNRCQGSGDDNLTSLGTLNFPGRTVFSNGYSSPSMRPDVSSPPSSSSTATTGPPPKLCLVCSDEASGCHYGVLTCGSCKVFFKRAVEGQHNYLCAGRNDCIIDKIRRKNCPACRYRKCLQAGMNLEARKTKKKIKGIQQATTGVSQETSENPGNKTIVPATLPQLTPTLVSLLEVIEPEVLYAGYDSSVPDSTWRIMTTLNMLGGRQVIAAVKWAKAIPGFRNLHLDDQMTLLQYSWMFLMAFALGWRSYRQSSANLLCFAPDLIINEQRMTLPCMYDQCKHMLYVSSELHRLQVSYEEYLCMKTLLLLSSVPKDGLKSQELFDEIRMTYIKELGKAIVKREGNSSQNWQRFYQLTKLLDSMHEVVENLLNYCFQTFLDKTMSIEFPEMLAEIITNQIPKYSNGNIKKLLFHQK
Sequence of Estrogen receptor (Homo sapiens) (P03372 whole entry, looked up, the tested form may be a part): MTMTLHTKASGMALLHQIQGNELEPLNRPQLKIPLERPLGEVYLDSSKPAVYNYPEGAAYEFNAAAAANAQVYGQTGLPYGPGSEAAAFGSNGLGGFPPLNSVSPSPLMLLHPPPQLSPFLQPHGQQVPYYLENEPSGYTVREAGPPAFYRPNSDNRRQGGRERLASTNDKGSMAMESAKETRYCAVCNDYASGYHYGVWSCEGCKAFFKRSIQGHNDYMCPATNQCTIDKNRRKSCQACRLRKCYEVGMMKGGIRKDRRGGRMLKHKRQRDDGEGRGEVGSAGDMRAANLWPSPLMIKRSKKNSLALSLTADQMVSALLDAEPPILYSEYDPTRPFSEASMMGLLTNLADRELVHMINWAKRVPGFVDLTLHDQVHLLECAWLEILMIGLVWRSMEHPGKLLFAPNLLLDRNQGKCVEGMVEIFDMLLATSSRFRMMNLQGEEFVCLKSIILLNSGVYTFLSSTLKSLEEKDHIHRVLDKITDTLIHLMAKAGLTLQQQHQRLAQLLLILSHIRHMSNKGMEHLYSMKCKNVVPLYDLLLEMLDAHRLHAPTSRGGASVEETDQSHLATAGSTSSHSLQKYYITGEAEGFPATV
Sequence of Bile acid receptor (Homo sapiens) (Q96RI1 whole entry, looked up, the tested form may be a part): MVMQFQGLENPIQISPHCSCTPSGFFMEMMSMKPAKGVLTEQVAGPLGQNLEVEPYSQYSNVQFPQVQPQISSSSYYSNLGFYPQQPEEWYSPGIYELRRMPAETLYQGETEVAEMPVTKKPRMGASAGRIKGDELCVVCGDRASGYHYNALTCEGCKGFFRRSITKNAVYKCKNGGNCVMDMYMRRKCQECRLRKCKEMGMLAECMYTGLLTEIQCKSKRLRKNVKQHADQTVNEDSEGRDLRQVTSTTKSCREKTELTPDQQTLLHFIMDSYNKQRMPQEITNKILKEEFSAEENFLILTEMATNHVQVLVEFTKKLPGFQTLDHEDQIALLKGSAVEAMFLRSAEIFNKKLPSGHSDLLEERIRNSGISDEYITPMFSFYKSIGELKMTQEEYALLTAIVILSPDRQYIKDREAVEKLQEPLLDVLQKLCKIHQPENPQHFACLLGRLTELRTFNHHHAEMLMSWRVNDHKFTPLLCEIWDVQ
Sequence of Androgen receptor (Homo sapiens) (P10275 whole entry, looked up, the tested form may be a part): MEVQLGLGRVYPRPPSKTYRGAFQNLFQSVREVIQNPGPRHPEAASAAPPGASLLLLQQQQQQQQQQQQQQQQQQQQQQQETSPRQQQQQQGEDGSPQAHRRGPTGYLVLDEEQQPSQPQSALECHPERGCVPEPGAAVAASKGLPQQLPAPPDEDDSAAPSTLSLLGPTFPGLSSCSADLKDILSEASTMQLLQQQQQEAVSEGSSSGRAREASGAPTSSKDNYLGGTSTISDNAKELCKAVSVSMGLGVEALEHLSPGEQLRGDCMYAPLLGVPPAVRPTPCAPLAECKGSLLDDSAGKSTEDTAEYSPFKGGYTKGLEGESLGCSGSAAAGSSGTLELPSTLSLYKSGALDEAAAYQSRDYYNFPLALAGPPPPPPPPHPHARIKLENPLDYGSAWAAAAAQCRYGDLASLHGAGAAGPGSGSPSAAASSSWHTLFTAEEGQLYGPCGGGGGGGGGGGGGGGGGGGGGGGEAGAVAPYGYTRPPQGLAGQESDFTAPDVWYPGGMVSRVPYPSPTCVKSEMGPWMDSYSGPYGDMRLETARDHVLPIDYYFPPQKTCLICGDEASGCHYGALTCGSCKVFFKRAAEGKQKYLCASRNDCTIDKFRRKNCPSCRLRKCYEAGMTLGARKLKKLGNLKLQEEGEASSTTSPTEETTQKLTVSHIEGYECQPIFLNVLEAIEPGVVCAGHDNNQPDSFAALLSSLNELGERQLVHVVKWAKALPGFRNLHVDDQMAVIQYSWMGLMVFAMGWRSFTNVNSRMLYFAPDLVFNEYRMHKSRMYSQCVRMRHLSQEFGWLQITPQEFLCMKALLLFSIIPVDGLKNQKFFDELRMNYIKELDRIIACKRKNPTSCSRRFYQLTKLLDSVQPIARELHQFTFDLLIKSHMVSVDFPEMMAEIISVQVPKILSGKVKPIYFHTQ

Consider `ClCCCCl`, for which the compound was called inactive in assay [1], in assay [2], in [3], in assay [4], in assay [5] and in assay [6]. The outcome in [7], in [8], in assay [9] and in [10] was inactive.
For the compound `O=C(N[C@H]1CN2CCC1CC2)c1ccc2c(c1)OCCO2`, the call in assay [1], in assay [2], in assay [3], in assay [4], in assay [11] and in [12] was inactive. The result in assay [13], in assay [5], in [14], in assay [7], in assay [8] and in assay [9] was inactive. Moreover, the outcome in assay [10] was inactive.
With `CCNc1nc(NCC)nc(SC)n1`, the call in assay [1], in [2], in assay [3], in assay [15], in [4] and in [5] was inactive. For the same compound, the result in assay [16], in [7], in [8], in [9] and in assay [10] was inactive.
`C=C(C)C(=O)OCCCCOC(=O)C(=C)C`: the compound was classed as inactive in assay [1], in assay [2], in [15], in [17], in assay [4] and in [18]. The compound was called inactive in assay [12], in assay [14], in [8], in assay [9] and in [10].
In the case of `COC(=O)c1cc(Oc2ccc(Cl)cc2Cl)ccc1[N+](=O)[O-]`, the results for the AC50 in [1], in assay [2] and in assay [20] were 66.8 µM (active), 10.8 µM (active) and 32.3 µM (active), respectively. Further, the compound was classed as inactive in assay [3], in [15], in assay [4], in [6], in assay [19] and in [14]. Moreover, the result in assay [7], in assay [8], in [9] and in assay [10] was inactive.

Usually AC50 stands for the midpoint of the concentration-response curve, whichever way the signal moves.
